# Source: PubChem BioAssay AID2061320 (National Center for Advancing Translational Sciences (NCATS), 2025)
# Results filed as inconclusive are left out. Active and inactive are the calls of the source. The call rests on the fitted dose curve; in most records, active means well fitted inhibition curve with a large enough effect; inconclusive means small, poorly fitted or top-dose-only effect; inactive means flat fitted curve, though single readings scatter.
# Assay: Identification of antibody-drug conjugate (ADC) payloads which are substrates of ATP-binding cassette drug efflux transporters: ABCG2-H460-MX20 cell line
# Conditions: H460-MX20 (ABCG2) viability, CellTiter-Glo, 48 h; series mostly up to 28.7 µM
# Excerpt: Antibody-drug conjugates (ADCs) feature an antibody recognizing a specific protein joined to a potent toxic payload. Numerous antibody-drug conjugates have received FDA approval; however, clinical resistance arises. Resistance mechanisms include decreased expression or mutation of the antibody target, impaired payload release, or increased expression of ATP-binding cassette (ABC) efflux transporters associated with multidrug resistance. We therefore sought to characterize the interaction of ABC multidrug transporters with ADC payloads. We performed a high-throughput screen with 27 common ADC payloads using cells lines expressing ABC transporters P-glycoprotein (P-gp, encoded by ABCB1) or ABCG2 (encoded by ABCG2). Confirmatory assays were also performed using cells transfected to express P-gp, ABCG2, or MRP1 (encoded by ABCC1). Several commonly used ADC payloads were substrates of P-gp, including calicheamicin gamma1, monomethyl auristatin E, DM1, and DM4. All the pyrrolobenzodiazepines tested - SJG136, SGD-1882, SG2057, and SG3199 - were substrates of P-gp, ABCG2, and MRP1. […] These findings highlight the risk of transporter-mediated resistance with certain ADC payloads and underscore the importance of selecting payloads that evade ABC transporter recognition in future ADC development.
# HEK-293 cells were transfected with empty vector (pcDNA) or vector containing the human ABCB1 (MDR-19), ABCG2 (R-5), or ABCC1 gene (MRP1) and were maintained in EMEM with 2 mg/mL G418 added to maintain transporter expression. The HeLa derivative KB-3-1 and the P-gp overexpressing KB-8-5-11 subline were maintained in DMEM; KB-8-5-11 additionally received 100 ng/mL colchicine. H460 parental cells were obtained from the Division of Cancer Treatment and Diagnosis Tumor Repository, National Cancer Institute at Frederick, MD and were cultured in RPMI. The ABCG2 expressing subline H460 MX20 was generated by selecting H460 cells in 20 nM mitoxantrone. Media in all cases was supplemented with 10% FBS and 1% penicillin-streptomycin. We explored 27 common ADC payloads, in two orthogonal, paired cell line sets-a drug selected and transfected set for each transporter--to identify substrates of the ABC transporters P-gp and ABCG2. Compounds were sourced from Levena Biopharma (San Diego, CA), Selleck Chem (Houston, TX), ChemieTek (Indianapolis, IN), or Microsource Discovery Systems (Gaylordsville, CT). Screening was performed as previously described. Briefly, cells were plated at a density of 500 cells/well in 1536 well plates with compounds added using a 1536-head pin tool (Kalypsys, San Diego CA). Cells were incubated with cytotoxic drugs and processed with CellTiter Glo reagent (Promega, Madison, WI) to determine viability after 48 hours. P-gp substrates were identified by comparing compound activity between paired sets of low-expressing (sensitive) and over-expressing (resistant) cell lines.
row,Compound,Potency
1,CN(C)CCOc1ccc2[nH]c(C(=O)N3C[C@@H](CCl)c4c3cc(O)c3ccccc43)cc2c1,0.8 nM (active)
2,CC[C@H](C)[C@@H]([C@H](N)CC(=O)N1CCC[C@H]1[C@H](OC)[C@@H](C)C(=O)N[C@@H](Cc1ccccc1)c1nccs1)N(C)C(=O)[C@@H](NC(=O)[C@@H](NC)C(C)C)C(C)C,inactive
3,CCN[C@H]1CO[C@@H](O[C@H]2[C@H](O[C@H]3C#C/C=C\C#C[C@]4(O)CC(=O)C(NC(=O)OC)=C3/C4=C\CSSSC)O[C@H](C)[C@@H](NO[C@H]3C[C@H](O)[C@H](SC(=O)c4c(C)c(I)c(O[C@@H]5O[C@@H](C)[C@H](O)[C@@H](OC)[C@H]5O)c(OC)c4OC)[C@@H](C)O3)[C@@H]2O)C[C@@H]1OC,4.2 nM (active)
4,CCN(C(C)=O)[C@H]1CO[C@@H](O[C@H]2[C@H](O[C@H]3C#C/C=C\C#C[C@]4(O)CC(=O)C(NC(=O)OC)=C3/C4=C\CSSSC)O[C@H](C)[C@@H](NO[C@H]3C[C@H](O)[C@H](SC(=O)c4c(C)c(I)c(O[C@@H]5O[C@@H](C)[C@H](O)[C@@H](OC)[C@H]5O)c(OC)c4OC)[C@@H](C)O3)[C@@H]2O)C[C@@H]1OC,15 nM (active)
5,COc1cccc2c1C(=O)c1c(O)c3c(c(O)c1C2=O)C[C@@](O)(C(=O)CO)C[C@@H]3O[C@H]1C[C@H]2[C@H](O[C@@H]3[C@@H](OC)OCCN32)[C@H](C)O1,0.2 nM (active)
6,COC(=O)c1cc2c3c(cc(O)c2[nH]1)N(C(=O)c1cc2cc(OC)c(OC)c(OC)c2[nH]1)CC3CCl (stereo not drawn),0.7 nM (active)
7,CC(C)(C)OC(=O)Nc1ccc2[nH]c(C(=O)N3C[C@@H](CCl)c4c3cc(O)c3ccccc43)cc2c1,10.6 nM (active)
8,COc1cccc2c1C(=O)c1c(O)c3c(c(O)c1C2=O)C[C@@](O)(C(=O)CO)C[C@@H]3O[C@H]1C[C@H](N)[C@H](O)[C@H](C)O1,1190 nM (active)
